One assay has as its target hPUF_MT(F856A) (UniProt Q14671 SEQ:1-349, F856A). Put plainly: EMSA. The settings on record: tags: MBP; label: Alexa680 at 5' and 3'; ssRNA.
For the next assay, the target named is hPUF_MT(F865A) (UniProt Q14671 SEQ:1-349, F865A). The assay is described as follows: EMSA; smaller contribution than F856. The settings on record: tags: MBP; label: Alexa680 at 5' and 3'; ssRNA.
Assay [1] concerns the target T1, hPUF_MT(R5:A_13R)(R5:A_13Y)2(R6:C_13Y)3.
T1 chain: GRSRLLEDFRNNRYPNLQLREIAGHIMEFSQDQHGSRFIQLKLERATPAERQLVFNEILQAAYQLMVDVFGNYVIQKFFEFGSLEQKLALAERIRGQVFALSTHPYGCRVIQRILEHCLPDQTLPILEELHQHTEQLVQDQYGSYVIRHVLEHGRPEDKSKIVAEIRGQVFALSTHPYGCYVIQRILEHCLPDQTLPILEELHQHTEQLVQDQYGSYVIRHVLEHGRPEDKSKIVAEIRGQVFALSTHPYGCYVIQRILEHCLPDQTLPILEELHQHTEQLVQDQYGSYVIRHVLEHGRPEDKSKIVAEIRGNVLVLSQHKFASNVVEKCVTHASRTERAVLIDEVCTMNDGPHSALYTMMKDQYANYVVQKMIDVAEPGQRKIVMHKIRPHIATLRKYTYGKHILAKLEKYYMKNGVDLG
Put plainly: EMSA; 13R about 10 times greater. The settings on record: label: Alexa680 at 5' and 3'; ssRNA. In general terms: Mobility shift assays separate free from complexed probe on a gel.

Regarding CCAGAAUUGUAUAUAUUCG, the binding signal in the assay with hPUF_MT(F856A) and in the assay with hPUF_MT(F865A) was ~0.1 fold of WT in each case. For CCAGAAUUGCACACAUAUUCG, the binding signal in assay [1] is ~0.1 fold of 13R protein.

These data come from patent publication US11472855, “RNA-binding protein” (Panitch Schwarze Belisario & Nadel LLP).
